Legend:
Test in all cases: universal protein binding microarray (PBM); transcription factors of Arabidopsis thaliana; high values mean tight binding
GST-ANAC092(1-176) = target: T1, GST-ANAC092(1-176) (Arabidopsis thaliana, UniProt Q9FKA0 1-176); conditions: protein: recombinant; tags: GST; chain copies: 2; dsDNA, one strand shown
T1 sequence: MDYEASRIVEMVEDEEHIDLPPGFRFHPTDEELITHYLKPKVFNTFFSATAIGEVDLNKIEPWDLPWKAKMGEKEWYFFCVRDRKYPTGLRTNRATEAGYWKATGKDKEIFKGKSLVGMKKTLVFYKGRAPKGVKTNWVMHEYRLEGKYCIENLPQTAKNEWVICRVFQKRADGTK
In short: (§1)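 For zinc-finger proteins, zinc acetate was added while GST-tagged NAC-domain, full-length or DNA-binding-domain proteins were induced in cells. Purification used glutathione–Sepharose 4B, and quantification used A280 or anti-GST western blot. Custom all-10-mer Agilent 4 × 180K arrays, made double-stranded by primer extension, each received a protein at 200 to 500 nM final in duplicate. Scoring covered gapped and ungapped 8-mers, with binding given as the normalised enrichment score (E-score).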

GST-ANAC019 NAC domain = target: T2, GST-ANAC019 NAC domain (Arabidopsis thaliana, UniProt Q9C932 14-162); conditions: protein: recombinant; tags: GST; chain copies: 2; dsDNA, one strand shown
T2 sequence: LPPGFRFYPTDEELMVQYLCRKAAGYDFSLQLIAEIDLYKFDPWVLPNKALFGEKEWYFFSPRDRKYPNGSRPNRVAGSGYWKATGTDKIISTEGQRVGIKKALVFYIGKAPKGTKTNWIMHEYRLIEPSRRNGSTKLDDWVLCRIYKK
In short: as §1

GST-ANAC055(1-171) = target: T3, GST-ANAC055(1-171) (Arabidopsis thaliana, UniProt Q9LDY8 1-171); conditions: protein: recombinant; tags: GST; chain copies: 2; dsDNA, one strand shown
T3 sequence: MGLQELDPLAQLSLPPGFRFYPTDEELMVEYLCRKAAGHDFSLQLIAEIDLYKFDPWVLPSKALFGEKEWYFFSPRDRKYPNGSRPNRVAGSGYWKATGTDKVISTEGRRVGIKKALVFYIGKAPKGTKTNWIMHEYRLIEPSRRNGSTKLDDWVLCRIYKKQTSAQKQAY
In short: as §1

GST-ATAF1 NAC domain = target: T4, GST-ATAF1 NAC domain (Arabidopsis thaliana, UniProt Q39013 7-158); conditions: protein: recombinant; tags: GST; chain copies: 2; dsDNA, one strand shown
T4 sequence: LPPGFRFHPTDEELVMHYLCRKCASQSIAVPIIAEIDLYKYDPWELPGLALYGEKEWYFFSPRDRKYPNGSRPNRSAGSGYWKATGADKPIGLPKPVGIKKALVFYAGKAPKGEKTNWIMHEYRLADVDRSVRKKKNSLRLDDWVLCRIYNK
In short: as §1

[1] = target: T5, GST-ANAC092(1-285) full length (Arabidopsis thaliana, UniProt Q9FKA0 1-285); conditions: protein: recombinant; tags: GST; chain copies: 2; dsDNA, one strand shown
T5 sequence: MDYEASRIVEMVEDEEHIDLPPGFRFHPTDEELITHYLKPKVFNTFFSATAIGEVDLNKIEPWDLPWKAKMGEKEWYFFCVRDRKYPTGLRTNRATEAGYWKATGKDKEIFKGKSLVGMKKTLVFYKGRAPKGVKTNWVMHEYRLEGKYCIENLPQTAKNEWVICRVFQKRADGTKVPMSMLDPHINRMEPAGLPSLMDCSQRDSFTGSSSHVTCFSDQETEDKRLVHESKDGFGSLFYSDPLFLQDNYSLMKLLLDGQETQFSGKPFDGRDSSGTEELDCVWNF
In short: as §1

GST-NAP(1-166) = target: T6, GST-NAP(1-166) (Arabidopsis thaliana, UniProt O49255 1-166); conditions: protein: recombinant; tags: GST; chain copies: 2; dsDNA, one strand shown
T6 sequence: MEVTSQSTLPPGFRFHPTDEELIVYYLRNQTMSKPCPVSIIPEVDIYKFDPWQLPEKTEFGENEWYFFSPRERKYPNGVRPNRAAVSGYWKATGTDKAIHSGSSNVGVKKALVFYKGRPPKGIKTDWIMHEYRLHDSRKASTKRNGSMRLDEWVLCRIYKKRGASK
In short: as §1

GST-NST2(1-184) = target: T7, GST-NST2(1-184) (Arabidopsis thaliana, UniProt Q9M274 1-184); conditions: protein: recombinant; tags: GST; chain copies: 2; dsDNA, one strand shown
T7 sequence: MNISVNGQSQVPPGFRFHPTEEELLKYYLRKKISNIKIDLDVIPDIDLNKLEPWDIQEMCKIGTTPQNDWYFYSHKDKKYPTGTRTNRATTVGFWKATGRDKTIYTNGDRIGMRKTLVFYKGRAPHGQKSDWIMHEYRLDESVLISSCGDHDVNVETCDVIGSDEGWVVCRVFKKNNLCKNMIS
In short: as §1

GST-NTL8 NAC domain = target: T8, GST-NTL8 NAC domain (Arabidopsis thaliana, UniProt Q9XIN7 14-156); conditions: protein: recombinant; tags: GST; chain copies: 2; dsDNA, one strand shown
T8 sequence: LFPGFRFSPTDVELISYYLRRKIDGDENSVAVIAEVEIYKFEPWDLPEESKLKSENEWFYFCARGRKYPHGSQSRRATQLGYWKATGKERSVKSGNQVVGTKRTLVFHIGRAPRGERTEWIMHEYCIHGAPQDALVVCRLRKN
In short: as §1

GST-SND1(1-203) = target: T9, GST-SND1(1-203) (Arabidopsis thaliana, UniProt Q9LPI7 1-203); conditions: protein: recombinant; tags: GST; chain copies: 2; dsDNA, one strand shown
T9 sequence: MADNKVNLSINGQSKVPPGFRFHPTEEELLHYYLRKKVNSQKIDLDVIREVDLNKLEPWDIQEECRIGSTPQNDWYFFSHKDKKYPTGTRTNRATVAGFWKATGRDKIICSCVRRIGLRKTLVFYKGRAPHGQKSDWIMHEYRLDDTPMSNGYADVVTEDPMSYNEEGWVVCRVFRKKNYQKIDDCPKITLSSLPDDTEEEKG
In short: as §1

GST-VND3 NAC domain = target: T10, GST-VND3 NAC domain (Arabidopsis thaliana, UniProt Q9FH59 12-162); conditions: protein: recombinant; tags: GST; chain copies: 2; dsDNA, one strand shown
T10 sequence: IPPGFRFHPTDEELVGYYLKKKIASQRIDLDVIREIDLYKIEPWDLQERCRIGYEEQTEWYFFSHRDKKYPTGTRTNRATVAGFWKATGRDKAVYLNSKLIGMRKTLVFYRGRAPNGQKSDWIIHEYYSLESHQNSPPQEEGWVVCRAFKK
In short: as §1

GST-VND7 NAC domain = target: T11, GST-VND7 NAC domain (Arabidopsis thaliana, UniProt Q9C8W9 9-158); conditions: protein: recombinant; tags: GST; chain copies: 2; dsDNA, one strand shown
T11 sequence: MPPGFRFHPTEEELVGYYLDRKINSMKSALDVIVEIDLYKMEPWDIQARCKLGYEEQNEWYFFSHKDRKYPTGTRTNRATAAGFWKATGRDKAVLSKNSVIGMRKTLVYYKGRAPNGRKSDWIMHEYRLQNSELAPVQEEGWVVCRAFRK
In short: as §1

GST-NTL6(1-168) = GST-NTL6(1-168) (Arabidopsis thaliana, UniProt Q9SCK6 1-168); conditions: protein: recombinant; tags: GST; chain copies: 2; dsDNA, one strand shown
GST-NTL6(1-168), sequence (Q9SCK6 1-168): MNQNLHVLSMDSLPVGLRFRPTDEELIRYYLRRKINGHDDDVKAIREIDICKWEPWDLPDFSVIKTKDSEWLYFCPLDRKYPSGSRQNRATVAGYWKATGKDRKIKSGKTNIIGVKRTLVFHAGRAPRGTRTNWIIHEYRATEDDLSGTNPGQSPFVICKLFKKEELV
In short: as §1

GST-WRKY1(266-371) = GST-WRKY1(266-371) (Arabidopsis thaliana, UniProt Q9SI37 266-371); conditions: protein: recombinant; tags: GST; dsDNA, one strand shown
GST-WRKY1(266-371), sequence (Q9SI37 266-371): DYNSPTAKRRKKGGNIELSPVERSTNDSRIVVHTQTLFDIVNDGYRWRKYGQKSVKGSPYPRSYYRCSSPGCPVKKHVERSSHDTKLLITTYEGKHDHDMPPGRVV
In short: as §1

| Sequence | binding signal (GST-ANAC092(1-176)) | binding signal (GST-ANAC019 NAC domain) | binding signal (GST-ANAC055(1-171)) | binding signal (GST-ATAF1 NAC domain) | binding signal [1] | binding signal (GST-NAP(1-166)) | binding signal (GST-NST2(1-184)) | binding signal (GST-NTL8 NAC domain) | binding signal (GST-SND1(1-203)) | binding signal (GST-VND3 NAC domain) | binding signal (GST-VND7 NAC domain) | binding signal (GST-NTL6(1-168)) | binding signal (GST-WRKY1(266-371)) |
| --- | --- | --- | --- | --- | --- | --- | --- | --- | --- | --- | --- | --- | --- |
| CCACACGC | 0.4 E-score | 0.242 E-score | 0.15 E-score | 0.155 E-score | 0.436 E-score | 0.169 E-score | 0.144 E-score | 0.0869 E-score | 0.213 E-score | 0.163 E-score | 0.181 E-score |  |  |
| CACGCCAA | 0.443 E-score | 0.185 E-score | 0.159 E-score | 0.16 E-score | 0.451 E-score | 0.114 E-score | 0.3 E-score | 0.0657 E-score | 0.334 E-score | 0.0966 E-score | 0.114 E-score |  |  |
| CACGTTAC | 0.467 E-score | 0.241 E-score | 0.293 E-score | 0.287 E-score | 0.476 E-score | 0.221 E-score | 0.328 E-score | 0.0995 E-score | 0.432 E-score | 0.319 E-score | 0.275 E-score |  |  |
| GCACGTAA | 0.461 E-score | 0.478 E-score | 0.433 E-score | 0.381 E-score | 0.467 E-score | 0.427 E-score | 0.218 E-score | 0.189 E-score | 0.225 E-score | 0.454 E-score | 0.454 E-score |  |  |
| ACGCAACG | 0.46 E-score | 0.327 E-score | 0.23 E-score | 0.27 E-score | 0.463 E-score | 0.387 E-score | 0.3 E-score | 0.113 E-score | 0.461 E-score | 0.278 E-score | 0.316 E-score |  |  |
| ACGCAATG | 0.452 E-score | 0.32 E-score | 0.21 E-score | 0.162 E-score | 0.456 E-score | 0.35 E-score | 0.359 E-score | 0.0941 E-score | 0.437 E-score | 0.314 E-score | 0.311 E-score |  |  |
| GACACGCA | 0.43 E-score | 0.358 E-score | 0.275 E-score | 0.304 E-score | 0.455 E-score | 0.283 E-score | 0.0949 E-score | 0.0711 E-score | 0.242 E-score | 0.208 E-score | 0.318 E-score |  |  |
| CACGGCAC | 0.462 E-score | 0.484 E-score | 0.484 E-score | 0.432 E-score | 0.474 E-score | 0.478 E-score | 0.292 E-score |  | 0.203 E-score | 0.458 E-score | 0.485 E-score |  |  |
| TCACGTAA | 0.443 E-score | 0.47 E-score | 0.424 E-score | 0.324 E-score | 0.445 E-score | 0.405 E-score | 0.269 E-score | 0.209 E-score | 0.326 E-score | 0.441 E-score | 0.44 E-score |  |  |
| CTACGCAA | 0.427 E-score | 0.316 E-score | 0.207 E-score | 0.267 E-score | 0.447 E-score | 0.196 E-score | 0.364 E-score | 0.126 E-score | 0.488 E-score | 0.365 E-score | 0.349 E-score |  |  |
| AGCACGCA | 0.435 E-score | 0.333 E-score | 0.281 E-score | 0.31 E-score | 0.453 E-score | 0.282 E-score | 0.222 E-score | 0.0609 E-score | 0.343 E-score | 0.301 E-score | 0.216 E-score |  |  |
| AATGCGTA | 0.371 E-score |  | 0.0991 E-score | 0.142 E-score | 0.387 E-score | 0.183 E-score | 0.212 E-score |  | 0.414 E-score | 0.148 E-score | 0.118 E-score |  |  |
| AAGTCAGA | 0.0562 E-score | 0.0582 E-score | 0.073 E-score |  | 0.14 E-score |  | 0.132 E-score |  | 0.0642 E-score | 0.166 E-score |  | 0.0583 E-score | 0.455 E-score |
| ACGCCATC | 0.421 E-score |  | 0.098 E-score | 0.0609 E-score | 0.453 E-score | 0.171 E-score | 0.237 E-score |  | 0.41 E-score | 0.125 E-score | 0.108 E-score |  |  |
